# Hits are enriched below; roughly 4.5% of the tested compounds scored in any of these assays.
# tim10-1 inh = inhibits growth of tim10-1 mutant yeast. inhibition, % at 20 µM. actives 2.2% (n = 330,000). S. cerevisiae tim10-1 ts strain growth, BacTiter-Glo, 24 h;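 active means inhibition of at least 40%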;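 further: mutant grown at 25 °C; 0% = DMSO wells with yeast and 100% = wells holding no yeast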
# TIM10 inh = TIM10 yeast growth inhibition; actives 1.4% (n = 330,000); inhibition, % at 10 µM; S. cerevisiae TIM10 strain growth, BacTiter-Glo luminescence, 24 h; AID 463195;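 active means inhibition of 40% or more at the single tested concentration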;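 further: wild-type TIM10 isogenic control strain grown at permissive 25 °C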
# PfHsp90 yeast 2 = growth inhibition of yeast expressing Plasmodium Hsp90. S. cerevisiae expressing PfHsp90, BacTiter-Glo ATP, 48 h; yeast lacking PDR1 and PDR3 efflux regulators. inhibition, % at 9.4 µM. actives 0.32% (n = 310,000). AID 504621;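 active means every replicate shows inhibition above about 80%, whatever the replicate mean, limit read from the data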;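 further: 0% = DMSO neutral controls and 100% = 20 µM radicicol positive controls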
# tim23-1 inh = inhibits growth of tim23-1 mutant yeast; S. cerevisiae tim23-1 growth, BacTiter-Glo luminescence, 24 h; inhibition, % at 20 µM; actives 1.3% (n = 330,000);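 active means growth inhibition of the mutant yeast at or above 50%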;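 further: temperature-sensitive mutant grown at 25 °C; plate controls were DMSO-treated mutant yeast for no effect and medium wells lacking yeast for full effect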
# NALP3 yeast inh = inhibitors of NALP3 inflammasome in yeast | Yeast reconstituted NLRP3/ASC/caspase-1, beta-gal luminescence, 24 h | inhibition, % at 10 µM | actives 0.39% (n = 330,000) | AID 2825;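 active means inhibition of 50% or more; inactive means inhibition below 50%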;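 further: plate controls were induced DMSO wells for no effect and uninduced yeast grown without galactose for full effect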
# SKKanGAS inh = blocks kanamycin growth of S. pyogenes SKKanGAS strain; actives 1.3% (n = 300,000); BacTiter-Glo, 6 h; inhibition, % at 7.5 µM;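 active means mean replicate score, as percent of positive control median, at least 50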;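 further: strain carries kanamycin resistance gene driven by streptokinase promoter and grows in 40 µg/ml kanamycin; loss of luminescence reflects streptokinase promoter inhibition or plain growth inhibition; 0% = median of DMSO wells and 100% = positive control at its reference dose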
# NALP3 yeast conf = confirmation of NALP3 inhibitors in yeast; yeast expressing human NALP3, luminescence; inhibition, % at 10 µM; shares compounds with NALP3 yeast inh; actives 81% (n = 1,300); in the data active means inhibition above about 48%
# Casp1 ASC ctr = active in yeast caspase-1-ASC counter-screen for NALP3 inhibitors | shares compounds with NALP3 yeast inh | yeast expressing Caspase-1-ASC, luminescence counter screen | inhibition, % at 10 µM | actives 66% (n = 1,000) | AID 488784
# NALP3 yeast rt = yeast NALP3 inhibition, confirmed on retest; shares compounds with NALP3 yeast inh; actives 53% (n = 1,000); yeast expressing human NALP3, luminescence read-out; AID 488794; inhibition, % at 10 µM
# Starred values were filed as active, the others as inactive; / = no result given. Unless noted, no stated cut-off is given here; in the data, active means inhibition above about 50%; inactive means the rest.
SMILES,tim10-1 inh,TIM10 inh,PfHsp90 yeast 2,tim23-1 inh,NALP3 yeast inh,SKKanGAS inh,NALP3 yeast conf,Casp1 ASC ctr,NALP3 yeast rt
CCCCCCCCC(=O)N1CCN(c2cc3c(cc2F)c(=O)c(C(=O)O)cn3CC)CC1,-3,-2,-7,-3,57*,9,52*,25,27
CN(c1ccccc1)S(=O)(=O)c1ccc(NC(=O)c2ccccc2)cc1,4,-2,-8,43,35,-7,/,/,/
Cc1cc(N(C)C)ccc1N=Nc1ccc(N)cc1,28,-4,1,35,51*,2,45,46,40
CCOc1nc(S(=O)(=O)c2ccc(C)cc2)c(Cl)s1,19,20,-22,9,-107,10,-12,/,/
COc1ccc(C(=O)NC2CCN(CC(=O)NCc3ccccc3)CC2)cc1,-13,3,-17,-6,-2,0,/,/,/
COc1ccccc1NC(=O)C(C)OC(=O)C1CCN(S(=O)(=O)c2ccccc2C(F)(F)F)CC1 (stereo not given),/,/,3,/,/,/,/,/,/
COc1ccc(Br)cc1C(=O)CCC(=O)OCC(=O)Nc1cc(C(N)=O)cc(C(N)=O)c1,0,4,15,6,-2,/,/,/,/
Cc1ccccc1N1CCN(S(=O)(=O)c2nnc(NC(=O)c3ccc(F)cc3)s2)CC1,6,-22,17,-2,12,34,/,/,/
CCCc1cc(C(=O)N2CCN(C(c3ccccc3)c3ccccc3)CC2)no1,26,27,-14,23,16,17,/,/,/
O=C(Nc1cccc(S(=O)(=O)N2CCOCC2)c1)c1ccc2ccccc2n1,27,22,-17,46,-104,-2,-2,/,/
N#Cc1ccc(OCC(=O)N(C2CCCCC2)C2CCS(=O)(=O)C2)cc1 (stereo not given),6,9,/,-4,5,/,/,/,/
CC(NC(=O)CCNC(=O)c1ccc(Br)cc1)c1ccc(S(N)(=O)=O)cc1 (stereo not given),-9,-11,/,-7,14,-2,/,/,/
COCCOC(=O)c1[nH]c2c(c1C)C(=O)C(C(=O)OC)C(C)C2 (stereo not given),-8,1,1,7,21,-10,/,/,/
CCCNC(=O)c1cc2c3ccccc3n(C)c2s1,36,31,31,44,51*,-2,50*,35,25
Cc1nc(CC(=O)Nc2nccs2)cs1,0,-3,-9,-4,7,-3,/,/,/
COc1cccc(NC(=O)Nc2ccncc2)c1,1,-15,-40,-1,14,1,/,/,/
c1nc(C2CCCCC2)cc2cc3c(cc12)OCO3,9,3,-31,29,51*,/,54*,/,/
CC(=O)c1ccc(N(CC(=O)Nc2cc(C)on2)S(=O)(=O)c2ccc(C)cc2)cc1,1,0,/,5,4,/,/,/,/
Cc1cc(NC(=O)/C=C/c2ccccc2)no1,-49,11,2,46,50*,-2,68*,39,46
Clc1ccccc1OCCn1cnc2ccccc21,23,-8,/,34,76*,-6,84*,79*,63*
COc1ccc(C(C)(C)C)cc1NC(=O)c1cncc(Br)c1,38,-6,/,35,56*,-12,62*,58*,55*
COc1cc(C)c(S(=O)(=O)N2CCCC2)cc1C,3,-10,24,19,77*,-2,83*,87*,65*
CCCc1ccc(C(=O)NNc2cc(Cl)ccc2Cl)cc1,3,18,-15,29,57*,2,54*,56*,49
C[C@]12CCC3C(CC[C@H]4CC(O)CC[C@]34C)C1CC/C2=N/O (stereo not given in full),-13,-12,-4,3,51*,3,73*,71*,55*
Cc1cccc(N(C)c2ccc3cc(S(=O)(=O)N4CCCC4)ccc3n2)c1,2,-7,21,27,68*,0,79*,75*,58*
SMILES,tim10-1 inh,TIM10 inh,PfHsp90 yeast 2,tim23-1 inh,NALP3 yeast inh,SKKanGAS inh,NALP3 yeast conf,Casp1 ASC ctr,NALP3 yeast rt
Cc1c(NC(=O)/C(C#N)=C/c2ccc(-c3cc(Cl)ccc3Cl)o2)c(=O)n(-c2ccccc2)n1C,18,17,-9,17,14,2,/,/,/
COc1ccc(C(=O)NNC(=O)OC(C)(C)C)cc1,7,-15,7,19,23,-3,/,/,/
Cc1cc(-c2nnc(SCC(=O)Nc3ccccc3C)n2N)n[nH]1,5,-3,3,-11,5,-2,/,/,/
CCOc1cc(C)c(S(=O)(=O)N2CCCCC2)cc1C,-2,-12,12,13,74*,23,76*,80*,65*
CCc1nnc(N/N=C/c2cc(Br)c(O)cc2O)n1N,5,2,-8,4,-5,0,/,/,/
CCCCCC(=O)N1CCN(CCN=CC2=C(O)CC(c3ccco3)CC2=O)CC1 (stereo not given),9,14,/,19,53*,-5,54*,43,52*
Cc1cc(N/N=C/c2ccc(O)cc2O)nc(-c2ccccc2O)n1,/,/,-63,/,/,14,/,/,/
CCSc1ccc([C@@H]2[C@@H]3C(=O)N(C)C(=O)[C@@H]3[C@]3(C(=O)OC)CCCCN23)cc1,23,-9,16,-12,5,1,/,/,/
Cc1ccc([N+](=O)[O-])cc1S(=O)(=O)Nc1ccc(C(=O)NCC2CCCO2)cc1 (stereo not given),16,13,5,-2,16,/,/,/,/
CC(C)(C)C(=O)NC(=S)NNC(=O)c1ccc(Cl)cc1Cl,-40,-41,38,-5,20,73*,/,/,/
CCC(C)c1ccccc1N=Cc1ccc2c(c1)OCO2 (stereo not given),14,0,-9,10,21,8,/,/,/
COC(=O)c1cc(=O)n(Cc2cccs2)c(=Nc2ccc(F)cc2)s1,29,9,12,21,8,4,/,/,/
CCC(=O)N1CCN(CCN=CC2=C(O)CC(c3ccc(OC)cc3)CC2=O)CC1 (stereo not given),15,-1,-18,21,53*,-1,35,/,/
COC(=O)Cn1nc(-c2ccccc2)c2ccccc21,26,24,9,24,97*,18,99*,99*,98*
CCc1noc(C)c1C(=O)Nc1nc2c(C)cc(C)cc2s1,25,1,25,20,72*,-9,77*,75*,61*
Clc1ccc(SCc2cc(N3CCOCC3)nc(-c3ccccn3)n2)cc1,21,20,-22,3,51*,-1,57*,55*,54*
N#Cc1ccc(-c2csc(NNC(=O)c3ccc(Br)cc3)n2)cc1,-6,2,-6,9,51*,24,51*,38,36
Cc1ccccc1NC(=O)Nc1ccccn1,-20,-5,-25,4,53*,0,69*,47,33
O=C(Nc1cccc(Cl)c1)C1C2C=CC3(O2)C1C(=O)N(CCCN1CCCCC1)C3C(=O)NC1CCCCC1 (stereo not given),-9,8,-19,-5,-3,-9,/,/,/
COc1ccc(S(=O)(=O)N2CCCCC2)cc1NC(=O)CCCOc1ccc(C)cc1,7,2,3,-2,5,/,/,/,/
